Data reported in PubChem BioAssay (NCATS).
Records with an inconclusive call do not appear. A call without a number means that no potency is given here. Active and inactive are the calls of the source. The call rests on the fitted dose curve; in most records, active means well fitted inhibition curve with a large enough effect; inconclusive means small, poorly fitted or top-dose-only effect; inactive means flat fitted curve, though single readings scatter.

How the values were obtained:
Test in all cases: qHTS profiling for inhibitors of Plasmodium falciparum proliferation (AID 504749); further: nearly all actives have a fitted effect of over 60% in size
Details in all cases: P. falciparum in erythrocytes, SYBR Green DNA, 72 h; series mostly up to 28.7 µM
[1] = tested on: P94_40
Outline: (§1)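 Each compound contacts P. falciparum-infected red blood cells for 72 h at 37 C; lysis buffer (Tris, EDTA, saponin, Triton X, SYBR Green I) is added and fluorescence measured next morning; values normalized to controls.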

[2] = tested on: PAD
Outline: as §1

[3] = tested on: PC15
Outline: as §1

[4] = tested on: PC26
Outline: as §1

[5] = tested on: PC49
Outline: as §1

[6] = tested on: SC27B
Outline: as §1

[7] = tested on: TAB109
Outline: as §1

[8] = tested on: TAB113
Outline: as §1

[9] = tested on: TAB165
Outline: as §1

[10] = tested on: W2
Outline: as §1
Potency means the concentration at half of the fitted maximal effect.

With `CC(C(=O)O)c1ccc(N2Cc3ccccc3C2=O)cc1` (stereo not given) the Potency [1] was “inactive”, the Potency [2] was “inactive” and the Potency [3] was “inactive”. The Potency [4] was “inactive”, the Potency [5] was “inactive” and the Potency [6] was “inactive”. For the same molecule, the Potency [7] was “inactive”, the Potency [8] was “inactive” and the Potency [9] was “inactive”. The Potency [10] was “inactive”.

For `Cc1c(C)c2c(c(C)c1O)CC[C@@](C)(CCC[C@H](C)CCC[C@H](C)CCCC(C)C)O2`, the Potency [1] was “inactive”, the Potency [2] was “inactive” and the Potency [3] was “inactive”. The Potency [4] was “inactive”, the Potency [5] was “inactive” and the Potency [6] was “inactive”. The Potency [7] was “inactive”, the Potency [8] was “inactive” and the Potency [9] was “inactive”. The Potency [10] was “inactive”.

`CCNC(=O)[C@@H]1CCCN1C(=O)[C@H](CCCN=C(N)N)NC(=O)[C@H](CC(C)C)NC(=O)[C@@H](Cc1c[nH]c2ccccc12)NC(=O)[C@H](Cc1ccc(O)cc1)NC(=O)[C@H](CO)NC(=O)[C@H](Cc1c[nH]c2ccccc12)NC(=O)[C@H](Cc1cnc[nH]1)NC(=O)[C@@H]1CCC(=O)N1` was tested, and the Potency [1] was 7940 nM (active), the Potency [2] was 2240 nM (active) and the Potency [3] was 3550 nM (active). The Potency [4] was 3380 nM (active), the Potency [5] was 2820 nM (active) and the Potency [6] was 6310 nM (active). For the same molecule, the Potency [7] was 4470 nM (active), the Potency [8] was 8910 nM (active) and the Potency [9] was 3160 nM (active). For the same molecule, the Potency [10] was 849 nM (active).

`CC1(C)C(C=C(Cl)Cl)C1C(=O)OCc1cccc(Oc2ccccc2)c1` (stereo not given) was tested, and the Potency [1] was “inactive”, the Potency [2] was “inactive” and the Potency [3] was “inactive”. The Potency [4] was “inactive”, the Potency [5] was “inactive” and the Potency [6] was “inactive”. The Potency [7] was “inactive”, the Potency [8] was “inactive” and the Potency [9] was “inactive”.

`CC1=C(/C=C/C(C)=C/C=C/C(C)=C/C=C/C=C(C)/C=C/C=C(C)/C=C/C2=C(C)C(=O)CCC2(C)C)C(C)(C)CCC1=O` was tested, and the Potency [1] was “inactive”, the Potency [2] was “inactive” and the Potency [3] was “inactive”. The Potency [4] was “inactive”, the Potency [5] was “inactive” and the Potency [6] was “inactive”. The Potency [7] was “inactive”, the Potency [8] was “inactive” and the Potency [9] was “inactive”. For the same molecule, the Potency [10] was “inactive”.

For `C=CCSSSCC=C`, the Potency [1] was “inactive”, the Potency [2] was “inactive” and the Potency [3] was “inactive”. For the same molecule, the Potency [4] was “inactive”, the Potency [5] was “inactive” and the Potency [6] was “inactive”. The Potency [7] was “inactive”, the Potency [8] was “inactive” and the Potency [9] was “inactive”. For the same molecule, the Potency [10] was “inactive”.

For `O=S(=O)(O)c1ccc2c(N=Nc3ccc(S(=O)(=O)O)c4ccccc34)c(O)c(S(=O)(=O)O)cc2c1`, the Potency [1] was “inactive”, the Potency [2] was “inactive” and the Potency [3] was “inactive”. For the same molecule, the Potency [4] was “inactive”, the Potency [5] was “inactive” and the Potency [6] was “inactive”. For the same molecule, the Potency [7] was “inactive”, the Potency [8] was “inactive” and the Potency [9] was “inactive”. The Potency [10] was “inactive”.

`C#CCOc1ccc2c(C)cc(=O)oc2c1` was tested, and the Potency [1] was “inactive”, the Potency [2] was “inactive” and the Potency [3] was “inactive”. The Potency [4] was “inactive”, the Potency [5] was “inactive” and the Potency [6] was “inactive”. For the same molecule, the Potency [7] was “inactive”, the Potency [8] was “inactive” and the Potency [9] was “inactive”.

`CCOC(C)=O` was tested, and the Potency [1] was “inactive”, the Potency [2] was “inactive” and the Potency [3] was “inactive”. The Potency [4] was “inactive”, the Potency [5] was “inactive” and the Potency [6] was “inactive”. For the same molecule, the Potency [7] was “inactive”, the Potency [8] was “inactive” and the Potency [9] was “inactive”. For the same molecule, the Potency [10] was “inactive”.

In the case of `CC(=O)Oc1c(C)cc(OCC(O)CNC(C)C)c(C)c1C` (stereo not given), the Potency [1] is reported as “inactive”, the Potency [2] is reported as “inactive” and the Potency [3] is reported as “inactive”. The Potency [4] was “inactive”, the Potency [5] was “inactive” and the Potency [6] was “inactive”. The Potency [7] was “inactive”, the Potency [8] was “inactive” and the Potency [9] was “inactive”.

In the case of `C[C@]12O[C@H](C[C@]1(O)CO)n1c3ccccc3c3c4c(c5c6ccccc6n2c5c31)CNC4=O`, the Potency [1] is reported as 282 nM (active), the Potency [2] is reported as 251 nM (active) and the Potency [3] is reported as 447 nM (active). For the same molecule, the Potency [4] was 239 nM (active), the Potency [5] was 891 nM (active) and the Potency [6] was 316 nM (active). The Potency [7] was 355 nM (active), the Potency [8] was 316 nM (active) and the Potency [9] was 251 nM (active). For the same molecule, the Potency [10] was 239 nM (active).

For `COC(F)(F)C(Cl)Cl`, the Potency [1] was “inactive”, the Potency [2] was “inactive” and the Potency [3] was “inactive”. The Potency [4] was “inactive”, the Potency [5] was “inactive” and the Potency [6] was “inactive”. For the same molecule, the Potency [7] was “inactive”, the Potency [8] was “inactive” and the Potency [9] was “inactive”. The Potency [10] was “inactive”.

In the case of `CCN(CC)Cc1cc(Nc2ccnc3cc(Cl)ccc23)ccc1O`, the Potency [1] is reported as 8.9 nM (active), the Potency [2] is reported as 31.6 nM (active) and the Potency [3] is reported as 178 nM (active). The Potency [4] was 161 nM (active), the Potency [5] was 100 nM (active) and the Potency [6] was 70.8 nM (active). The Potency [7] was 50.1 nM (active), the Potency [8] was 79.4 nM (active) and the Potency [9] was 44.7 nM (active). The Potency [10] was 51 nM (active).

With `COc1ccc2c3c1O[C@H]1C[C@@H](O)C=C[C@@]31CCN(C)C2` the Potency [1] was “inactive”, the Potency [2] was “inactive” and the Potency [3] was “inactive”. The Potency [4] was “inactive”, the Potency [5] was “inactive” and the Potency [6] was “inactive”. For the same molecule, the Potency [7] was “inactive”, the Potency [8] was “inactive” and the Potency [9] was “inactive”. The Potency [10] was “inactive”.

In the case of `CCCC(=O)Nc1ncnc2c1ncn2C1OC2COP(=O)(O)OC2C1OC(=O)CCC` (stereo not given), the Potency [1] is reported as “inactive”, the Potency [2] is reported as “inactive” and the Potency [3] is reported as “inactive”. The Potency [4] was “inactive”, the Potency [5] was “inactive” and the Potency [6] was “inactive”. The Potency [7] was “inactive”, the Potency [8] was “inactive” and the Potency [9] was “inactive”. For the same molecule, the Potency [10] was “inactive”.

In the case of `Cc1ccccc1`, the Potency [1] is reported as “inactive”, the Potency [2] is reported as “inactive” and the Potency [3] is reported as “inactive”. The Potency [4] was “inactive”, the Potency [5] was “inactive” and the Potency [6] was “inactive”. The Potency [7] was “inactive”, the Potency [8] was “inactive” and the Potency [9] was “inactive”. For the same molecule, the Potency [10] was “inactive”.

For `IC(I)I`, the Potency [1] was “inactive”, the Potency [2] was “inactive” and the Potency [3] was “inactive”. The Potency [4] was “inactive”, the Potency [5] was “inactive” and the Potency [6] was “inactive”. For the same molecule, the Potency [7] was “inactive”, the Potency [8] was “inactive” and the Potency [9] was “inactive”. For the same molecule, the Potency [10] was “inactive”.

In the case of `Nc1c(Br)cc(Br)cc1CNC1CCC(O)CC1` (stereo not given), the Potency [1] is reported as “inactive”, the Potency [2] is reported as “inactive” and the Potency [3] is reported as “inactive”. For the same molecule, the Potency [4] was “inactive”, the Potency [5] was “inactive” and the Potency [6] was “inactive”. For the same molecule, the Potency [7] was “inactive”, the Potency [8] was “inactive” and the Potency [9] was “inactive”.

In the case of `CCOc1ccc2c(c1)C(C)=CC(C)(C)N2`, the Potency [1] is reported as “inactive”, the Potency [2] is reported as “inactive” and the Potency [3] is reported as “inactive”. For the same molecule, the Potency [4] was “inactive”, the Potency [5] was “inactive” and the Potency [6] was “inactive”. The Potency [7] was “inactive”, the Potency [8] was “inactive” and the Potency [9] was “inactive”. For the same molecule, the Potency [10] was “inactive”.

`CCCCC(C)(O)C/C=C/[C@H]1[C@H](O)CC(=O)[C@@H]1CCCCCCC(=O)OC` (stereo not given in full) was tested, and the Potency [1] was “inactive”, the Potency [2] was “inactive” and the Potency [3] was “inactive”. For the same molecule, the Potency [4] was “inactive”, the Potency [5] was “inactive” and the Potency [6] was “inactive”. The Potency [7] was “inactive”, the Potency [8] was “inactive” and the Potency [9] was “inactive”.

With `COC(=O)[C@H]1[C@H]2C[C@@H]3c4[nH]c5ccccc5c4CCN3C[C@H]2C[C@@H](OC(=O)c2cc(OC)c(OC)c(OC)c2)[C@@H]1OC` the Potency [1] was 316 nM (active), the Potency [2] was 251 nM (active) and the Potency [3] was 447 nM (active). The Potency [4] was 269 nM (active), the Potency [5] was 251 nM (active) and the Potency [6] was 355 nM (active). The Potency [7] was 398 nM (active), the Potency [8] was 282 nM (active) and the Potency [9] was 178 nM (active). The Potency [10] was 151 nM (active).

For `CO[C@H]1C[C@@H]2CC[C@@H](C)[C@@](O)(O2)C(=O)C(=O)N2CCCC[C@H]2C(=O)O[C@H]([C@H](C)C[C@@H]2CC[C@@H](OCCO)[C@H](OC)C2)CC(=O)[C@H](C)/C=C(\C)[C@@H](O)[C@@H](OC)C(=O)[C@H](C)C[C@H](C)/C=C/C=C/C=C/1C`, the Potency [1] was 2000 nM (active), the Potency [2] was 1410 nM (active) and the Potency [3] was 3160 nM (active). For the same molecule, the Potency [4] was 2130 nM (active), the Potency [5] was 5010 nM (active) and the Potency [6] was 1410 nM (active). For the same molecule, the Potency [7] was 1780 nM (active), the Potency [8] was 1120 nM (active) and the Potency [9] was 1120 nM (active). For the same molecule, the Potency [10] was 757 nM (active).
